Data reported in PubChem BioAssay (NCATS).
Records with an inconclusive call do not appear. A number with no mark means an inactive call. Active and inactive are the calls of the source. Calls come from the whole dose curve.

Experiment: Primary qHTS for inhibitors of SARS-S pseudo-typed particle cell entry (AID 1479145); note: nearly all actives have a fitted effect of over 45% in size
Settings: SARS-S pseudotyped particle cell entry, luciferase reporter; series mostly up to 57.1 µM; activity change, negative = inhibition: at the top concentration
% is set by controls: 0 for no effect and ±100 for the full control effect; potency is the fitted concentration of half-maximal effect.

Structure (SMILES) | activity change, negative = inhibition | Potency | outcome
C=C1C/C(=C\C=C2/CCC[C@]3(C)[C@@H]([C@H](C)/C=C/C(C)C(C)C)CC[C@@H]23)[C@@H](O)C[C@@H]1O (stereo not given in full) | -21.3% |  | 
CC(C)OC(=O)[C@H](C)N[P@](=O)(CO[C@H](C)Cn1cnc2c(N)ncnc21)Oc1ccccc1 |  | 0.891 µM (active) | 
Cc1c(OCC(F)(F)F)ccnc1C[S@@](=O)c1nc2ccccc2[nH]1 | -0.229% |  | 
CC(=O)OC1C[C@H](O[C@@H]2C(O)C[C@H](O[C@@H]3C(O)C[C@@H](OC4CC[C@]5(C)C(CCC6C5CC(O)[C@@]5(C)C(C7=CC(=O)OC7)CC[C@@]65O)C4)OC3C)OC2C)O[C@H](C)[C@H]1O[C@H]1OC(CO)C(O)C(O)C1O (stereo not given in full) |  | 0.794 µM (active) | 
N#Cc1c(N2C[C@@H]3NCCO[C@H]3C2)c(F)cc2c(=O)c(C(=O)O)cn(C3CC3)c12 | -7.81% |  | 
CCOc1ccc2c(c1)C(C)=CC(C)(C)N2 | -15.9% [at 114 µM] |  | 
COc1ccc(C=CC(=O)O)cc1 | -15.6% |  | 
Nc1nc(Cl)nc2c1ncn2C1CC(O)C(CO)O1 (stereo not given) |  | 11.2 µM (active) | 
CC(C)(O)CNc1nc(Nc2ccnc(C(F)(F)F)c2)nc(-c2cccc(C(F)(F)F)n2)n1 | 2.6% |  | 
CCC[C@H](NC(=O)[C@@H]1[C@H]2CCC[C@H]2CN1C(=O)[C@@H](NC(=O)[C@@H](NC(=O)c1cnccn1)C1CCCCC1)C(C)(C)C)C(=O)C(=O)NC1CC1 |  |  | inactive
CC[C@H]1OC(=O)[C@H](C)[C@@H](O[C@H]2C[C@@](C)(OC)[C@@H](O)[C@H](C)O2)[C@H](C)[C@@H](O[C@@H]2O[C@H](C)C[C@H](N(C)C)[C@H]2O)[C@](C)(OC)C[C@@H](C)C(=O)[C@H](C)[C@@H](O)[C@]1(C)O | -17.1% |  | 
CCN(CC)CCOC(=O)c1ccc(N)cc1Cl |  |  | inactive
C=C1CC[C@H](O)CC1=C/C=C1\CCC[C@]2(C)[C@@H]([C@H](C)/C=C/[C@H](C)C(C)C)CC[C@@H]12 | -24.4% |  | 
CNCC(=O)OCc1cccnc1N(C)C(=O)OC(C)[n+]1cnn(C[C@](O)(c2cc(F)ccc2F)[C@@H](C)c2nc(-c3ccc(C#N)cc3)cs2)c1 (stereo not given in full) | -28.5% |  | 
CN(C(=O)/C=C/c1ccoc1)[C@@H]1CC[C@@]2(O)[C@H]3Cc4ccc(O)c5c4[C@@]2(CCN3CC2CC2)[C@H]1O5 | -4.61% |  | 
CCCCCCCCCC(=O)OC1(c2ccc(Cl)cc2)CCN(CCCC(=O)c2ccc(F)cc2)CC1 | -25.8% |  | 
C=C1/C(=C\C=C2/CCC[C@]3(C)[C@@H]([C@H](C)CCCC(C)(C)O)CC[C@@H]23)C[C@@H](O)C[C@@H]1O |  |  | inactive
CCOC(=O)Cc1ccc(-c2ccccc2)cc1 |  |  | inactive [at 114 µM]
CC[C@@]1(O)C(=O)OCc2c1cc1n(c2=O)Cc2cc3c([N+](=O)[O-])cccc3nc2-1 | -98.9% [at 114 µM] |  | 
CC(C)c1nc(CN(C)C(=O)N[C@@H](CCN2CCOCC2)C(=O)N[C@H](CC[C@H](Cc2ccccc2)NC(=O)OCc2cncs2)Cc2ccccc2)cs1 | -10.8% |  | 
CC[C@H]1OC(=O)[C@H](C)[C@@H](O[C@H]2C[C@@](C)(OC)[C@@H](O)[C@H](C)O2)[C@H](C)[C@@H](O[C@@H]2O[C@H](C)C[C@H](N(C)C)[C@H]2O)[C@](C)(O)C[C@@H](C)CN(C)[C@H](C)[C@@H](O)[C@]1(C)O | -39.6% |  | 
C=C1CC[C@H](O)C/C1=C\C=C1/CCC[C@]2(C)[C@@H]([C@H](C)CCCC(C)C)CC[C@@H]12 | -6.7% |  | 
Cc1cc(N)c2ccccc2[n+]1CCCCCCCCCC[n+]1c(C)cc(N)c2ccccc21 | -2.83% [at 11.4 µM] |  | 
Nc1nc(-n2cc(C(=O)O)c(=O)c3cc(F)c(N4CC(O)C4)c(Cl)c32)c(F)cc1F | 3.05% |  | 
C=C[C@]1(C)C[C@@H](OC(=O)CSCCN(CC)CC)[C@]2(C)[C@H](C)CC[C@]3(CCC(=O)[C@H]32)[C@@H](C)[C@@H]1O |  | 20 µM (active) | 
CCN(CC)Cc1cc(Nc2ccnc3cc(Cl)ccc23)ccc1O |  | 10 µM (active) | 
C[C@H]1C[C@H]2[C@H]3CCC4=CC(=O)C=C[C@]4(C)[C@@]3(F)[C@@H](O)C[C@]2(C)[C@@]1(OC(=O)c1ccccc1)C(=O)CO |  |  | inactive
CC1(C)C(/C=C/C=C/C=C/C=C2/N(CCCCS(=O)(=O)O)c3ccc4ccccc4c3C2(C)C)=[N+](CCCCS(=O)(=O)[O-])c2ccc3ccccc3c21 | -25.3% |  | 
CN1C(CC(=O)c2ccccc2)CCCC1CC(O)c1ccccc1 (stereo not given) | -28.4% |  | 
C=C1/C(=C/C=C2\CCC[C@]3(C)[C@@H]([C@H](C)CCCC(O)(C(F)(F)F)C(F)(F)F)CC[C@@H]23)C[C@@H](O)C[C@@H]1O |  |  | inactive
